Screening data: PubChem, National Center for Advancing Translational Sciences (NCATS)
Shiga toxin inh: A qHTS for Small Molecule Inhibitors of Shiga Toxin. AID 2315, 2010. 290,000 compounds, 9.2% hits. Vero cells, Shiga toxin protein synthesis inhibition reporter. inhibition, % at 38.7 µM; in the data active = inhibition mostly above about 28%, no sharp cut-off; inactive = mostly below about 43%; note: 0% is about no effect
Pf growth 48h: Primary qHTS for delayed death inhibitors of the malarial parasite plastid, 48 hour incubation | P. falciparum luciferase growth in erythrocytes, 48 h | AID 504832, 2011 | 310,000 compounds, 5.9% hits | Potency, µM (highest dose often 28.7 µM), inactives show at the highest dose activity change, negative = inhibition, most hits filed as inhibitors; note: potency is the fitted concentration of half-maximal effect; % is set by controls: 0 for no effect and ±100 for the full control effect
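Luciferase-expressing parasites in RBCs, 2% Hct / 0.1% parasitemia final; RPMI 1640 + 0.5% Albumax; 37 C, 5% CO2, one generation; luminescence read-out, lower signal = inhibition.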
Cycloheximide cs: Cycloheximide Counterscreen for Small Molecule Inhibitors of Shiga Toxin; cell reporter, cycloheximide protein synthesis inhibition counterscreen; max response, %; 300,000 compounds, 12% hits; AID 2314, 2010; in the data active = max response mostly above about 13%, no sharp cut-off; inactive = mostly below about 14%; note: read at 38.3 µM for the half of the compounds with a filed dose; 0% is about no effect
Pf growth 96h: Primary qHTS for delayed death inhibitors of the malarial parasite plastid, 96 hour incubation | P. falciparum luciferase reporter growth, 96 h | Potency, µM (top dose mostly 28.7 µM), for inactives: top-dose activity change, negative = inhibition, usual class: inhibitors | 320,000 compounds, 6.9% hits; note: potency is the fitted concentration of half-maximal effect; % is set by controls: 0 for no effect and ±100 for the full control effect
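Compounds incubated with erythrocytes infected by luciferase-expressing P. falciparum (2% hematocrit, 0.05% parasitemia final) for 96 hours, 37 C in 5% CO2. Growth inhibition scored as decreased luciferase luminescence.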
HCMV antiviral: qHTS Assay for inhibitors of the human cytomegalovirus (HCMV) | activity change, negative = inhibition, % at 57.5 µM | 410,000 compounds, 4.5% hits | HFF cells, HCMV-luciferase reporter, 72 h; stronger effect = lower value; in the data active = activity change below about -60%; inconclusive = no clear call, values can overlap the other calls; inactive = above about -39%; note: % is set by controls: 0 for no effect and ±100 for the full control effect
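Cell-based, HFFs, 1000 cells/well, 16 h 37C; cpds in DMSO + HCMV-luc, MOI 1 PFU/cell; 72 h 37C; OneGlo luminescence after 5 min RT; norm. to buffer vs Salinomycin 10uM.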
* hit, by the source's call; ? = inconclusive; · = no result given; + = active, no number; [ ] = another dose, or the depositor's remark. In the library only some 20% were active in any assay of this set; here they are far more common. Unless noted, calls come from the whole dose curve; as a rule, active = well fitted inhibition curve with a large enough effect; inconclusive = small, poorly fitted or top-dose-only effect, or another doubt; inactive = no such curve, though single readings can be large or run the other way.

SMILES | Shiga toxin inh | Pf growth 48h | Cycloheximide cs | Pf growth 96h | HCMV antiviral
Cc1cc(C)cc(OCCCOc2cccc3cccnc23)c1 | -16.2 | -11.8% | 4.7 | 38.7% | 2.8
O=C(CSc1nccn1Cc1ccc(F)cc1)Nc1ccc2c(c1)OCO2 | · | · | · | · | 10.8
Cc1sc2ncnc(N3CCC(C(=O)Nc4cc(Cl)ccc4Cl)CC3)c2c1C | · | ? | · | ? | -20.2
C#CCOCCOCCOCCNc1nc(N2CCN(C(=O)CCCCCCCCCCNC(=O)[C@@H](CCC(=O)O)n3cc(CCCCCN)nn3)CC2)nc(N2CCN(C(=O)CCCCCCCCCCNC(=O)[C@H]([C@@H](C)CC)n3cc(CCCCCN)nn3)CC2)n1 | · | 2.08µM* | · | 1.47µM* | ·
COc1ccccc1CNC(=O)CN1C(=O)NC(c2ccccc2)(c2ccc(C)c(C)c2)C1=O (configuration not stated) | · | 9.28µM* | · | 9.28µM* | -27.0
COCCCNC(=S)NNC(=O)c1ccoc1C | 1.8 | 4.3% | 3.6 | ? | -0.6
CCOc1ccccc1NC(=O)c1ccc(NC(=O)C2CCCO2)cc1 (configuration not stated) | 6.8 | -12.9% | 6.0 | -5.0% | ?
CCCCOP(=O)(OCCCC)C1(NS(=O)(=O)c2ccccc2)C=CC(=O)c2ccccc21 (configuration not stated) | -20.9 | 10.4µM* | -2.8 | ? | 15.0
Cc1nc2nc[nH]n2c(=O)c1NS(=O)(=O)c1ccc(Br)cc1 | · | · | · | · | 11.8
O=c1[nH]c(-c2ccccn2)cc2ccccc12 | 52.0* | 93.4% | 36.4* | 13.8% | 74.1
Cc1ccc(-c2ccc(=O)n(CC(=O)N3CCN(c4cccc(C)c4)C(C)C3)n2)cc1 (configuration not stated) | -19.6 | 46.0% | 1.4 | 11.7µM* | ?
O=c1c2ccccc2nnn1CSc1nnc(COc2ccc(Cl)cc2)n1Cc1ccco1 | -22.3 | ? | -1.2 | 149.6% | -60.0*
S=C(NCCCc1ccccc1)Nc1ccc(Cl)cc1 | -1.2 | 0.0% | -3.2 | 67.2% | -97.6*
Cc1ccc(C)c(N2CCN(C(=O)C3CCC(CNS(=O)(=O)c4ccc(Br)s4)CC3)CC2)c1 (configuration not stated) | · | · | · | · | -21.6
COc1ccccc1NC(=O)c1ccc(N)cc1 | 59.6* | · | 15.6* | -15.9% | 39.5
O=C1Nc2ccccc2Nc2ncccc21 | -7.1 | ? | -3.5 | -1.6% | ?
COc1cccc(C(=O)Cn2c(NCCO)nc3ccccc32)c1 | 18.6 | -15.6% | -4.3 | ? | ?
COc1ccc(C(=O)NC(=S)NC(C)(C)C)cc1Br | 71.1* | ? | 20.7* | 5.22µM* | 19.2
Nc1ccc2nc(CCCCCCc3nc4ccc(N)cc4[nH]3)[nH]c2c1 | -3.7 | ? | -2.7 | 88.9% | 34.8
COC(=O)c1cn[nH]c1NC(=S)Nc1ccc(Cl)c(Cl)c1 | 118.0* | · | 71.0* | -65.6% | ?
CCc1ccccc1NC(=S)N1CCN(c2ccccn2)CC1 | -2.7 | 9.8% | -2.0 | 28.2% | -102.4*
Cc1cc(N2CCOCC2)n2ncc(-c3ccc(Cl)cc3)c2n1 | 119.7* | 140.2% | 75.2* | 152.5% | -35.6
O=C(Nc1ccc2c(c1)N(Cc1ccccc1)C(=O)c1ccccc1S2)NC1CC1 | 5.0 | 6.57µM* | -1.1 | 11.7µM* | -0.2
Cc1ccccc1[C@]1(C)ON(c2ccccc2C(F)(F)F)C1=O | · | 1.85µM* | · | 1.31µM* | ·
COc1ccc(S(=O)(=O)N2CCOC2CNC(=O)C(=O)NCCCN(C)C)cc1C (configuration not stated) | · | · | · | · | 10.2
SMILES | Shiga toxin inh | Pf growth 48h | Cycloheximide cs | Pf growth 96h | HCMV antiviral
Cc1ccc(S(=O)(=O)N2CCCC(C(=O)NCc3ccccc3F)C2)cc1 (configuration not stated) | -1.8 | -4.1% | -3.5 | 8.8% | -6.5
CS(=O)(=O)Nc1cccc(C(=O)OCCCOc2ccc(F)cc2)c1 | -2.9 | -6.9% | -2.2 | -22.5% | 14.4
Cc1ccc(C(C(=O)NC(C)(C)C)N(Cc2ccc3c(c2)OCO3)C(=O)c2ccc(CN3CCOCC3)o2)o1 (configuration not stated) | 4.7 | ? | -2.5 | 35.5% | -2.4
COCCCNC(=O)Cn1cc(/C=C(\C#N)C(=O)NC2CCCC2)c2ccccc21 | · | 14.0% | 1.7 | 8.6% | -3.3
Cc1ccc(C(C(=O)NC(C)(C)C)N(CCCN2CCOCC2)C(=O)c2ccc(-c3ccccc3)[nH]2)o1 (configuration not stated) | -5.9 | -0.2% | -5.0 | 23.2% | -74.0*
CCOC(=O)c1c(C)n(-c2ccccc2)c2ccc(OC(=O)c3cccc(C)c3)cc12 | · | · | · | · | -5.5
C=CCn1c(SCC(=O)NC(=O)Cc2ccccc2)nnc1-c1ccccc1F | · | · | · | · | 2.7
COc1ccc(N2CC(C(=O)Nc3ccncc3)CC2=O)cc1 (configuration not stated) | 2.5 | -0.6% | -0.9 | -14.0% | -2.3
COc1ccc(N=[N+]([O-])c2ccc(OC)cc2)cc1 | · | · | · | · | 3.6
Cc1ccccc1OCC(=O)NNC(=O)C1CC(=O)N(c2ccc3c(c2)OCCO3)C1 (configuration not stated) | · | -0.5% | · | ? | -2.5
O=C(Nc1nc2ccccc2s1)C1=NN(c2ccccc2)C(=O)CC1 | + | -17.2% | 20.2* | 7.5% | 6.8
COC(=O)c1c(N)nc(C)n1-c1ccc(OC)cc1 | -20.5 | 4.4% | -3.0 | 0.0% | -34.8
Cc1ccc(Cc2c(C)nc3nc(SCC(=O)NC(C)c4ccccc4)nn3c2C)cc1 (configuration not stated) | · | · | · | · | -0.5
Cc1ccc(N(CC(=O)NC2CCCC2)C(=O)c2nsc(Cl)c2Cl)cc1 | 28.8* | -12.9% | 30.2* | ? | -74.9*
Cc1c(N(C)S(=O)(=O)c2cc(C(=O)NCC3CCCO3)ccc2Cl)c(=O)n(-c2ccccc2)n1C (configuration not stated) | · | -22.1% | · | 10.4% | -28.2
O=C(O)c1ccc(CNC(=O)c2ccc3c(c2)C(=O)N(Cc2cccnc2)C3=O)cc1 | -3.1 | 17.1% | -2.5 | ? | 11.9
COc1ccc(S(=O)(=O)N2CCC(C)CC2)cc1N(C)S(=O)(=O)c1ccccc1 | -6.9 | ? | -2.1 | ? | ?
O=C(COc1ccc(S(=O)(=O)N2CCCCC2)cc1)NC1CCCCC1 | -10.7 | 8.28µM* | -2.5 | ? | -12.3
CN(C(=O)COC(=O)/C=C/c1cn(-c2ccccc2)nc1-c1ccc2c(c1)OCCO2)C1CCS(=O)(=O)C1 (configuration not stated) | -5.1 | ? | -3.4 | 11.7µM* | -26.8
Cc1ccc(S(=O)(=O)N2Cc3ccccc3CC2C(=O)Nn2cnnc2)cc1 (configuration not stated) | -2.9 | · | -1.6 | 1.5% | 24.2
CN(C(=O)CNc1ccccc1Cl)C1CCS(=O)(=O)C1 (configuration not stated) | · | · | · | · | -27.6
Cc1ccc(S(=O)(=O)N(C)c2ccc(C(=O)Nc3cccc(C)n3)cc2)cc1 | 12.4 | -2.4% | 1.2 | 0.0% | -76.6*
Cc1cc(NC(=O)CCCC(=O)NCc2cccs2)no1 | 29.5 | 13.8% | -3.3 | 154.2% | 21.9
Cn1c(N)c(C(=O)COC(=O)CCC(=O)c2ccc(F)cc2)c(=O)n(C)c1=O | -5.1 | 15.4% | -2.7 | 0.7% | 12.6
Cc1ccc(S(=O)(=O)N2CCN(C(=S)NCCc3ccccc3)CC2)cc1 | 16.4 | ? | 1.5 | 7.38µM* | -36.4
CC[C@]1(c2ccccc2C)ON(c2ccccc2C(F)(F)F)C1=O | · | 2.62µM* | · | ? | 34.3
Cc1cccc(N2CCN(C3=NC(=O)C(=C4CCCCC4)S3)CC2)c1 | 39.9 | 10.4µM* | 2.1 | 34.2% | ?
